Experimental data from PubChem BioAssay AID1508645 (National Center for Advancing Translational Sciences (NCATS), 2021).
Inconclusive results are not listed. A call without a number means that no potency is given here. The source made the active and inactive calls. Calls come from the whole dose curve; as a rule, active = well fitted cell-killing curve with a large enough effect; inconclusive = small, poorly fitted or top-dose-only effect, or effect the other way; inactive = no such curve, though single readings can be large or run the other way.

Test: Cell viability assay in S16 Pmp22-HiBiT cells
Conditions: S16 Schwann Pmp22-HiBiT viability, CellTiter-Glo, 24 h; series mostly up to 27.9 µM
From the text: Assay Provider: Jim Inglese Ph.D. National Center for Advancing Translational Science, National Institutes of Health, Rockville, MD CMT is a heterogeneous group of neurological disorders that affect approximately 1 in 2,500 people. In particular, the most common form of CMT, CMT1A is genetically linked to the duplication of the PMP22 gene which leads to Schwann cell overexpression, thus manifesting itself as a typical case of dose-sensitive diseases. To identify small molecule compounds that can mediate the expression of PMP22 we developed a phenotypic assay screening strategy by utilizing genome editing techniques to construct Schwann cell lines containing novel reporter technology to monitor the transcriptional or translational regulation of PMP22. For high sensitivity we use a bioluminescent reporter system embedded in the 3' UTR of the PMP22 gene (S16(c9) Pmp22-F2sN) to identify compounds that inhibit gene expression. […] We can further discriminate the effect of all transcriptionally active molecules on PMP22 translation or stability with an assay that incorporates a short NLuc peptide (HiBiT) at the C-terminus of expressed PMP22 (S16(f8) PMP22-HiBiT) allowing alpha complementation and luminescence detection of membrane-associated PMP22 protein. These assays were screened against the NCATS Sytravon Library Collection. Miniaturization of these assays to 1536-well plate format for quantitative high throughput screening (qHTS) yielded rich data sets immediately from the qHTS assay (S16(c9) Pmp22-F2sN), when compared with data from a cell viability assay (Cell TiterGlo) to identify compounds that decreased the output signals through cellular toxicity to streamline the selection process of actives for subsequent characterization using the HiBiT assay (S16(f8) PMP22-HiBiT).
Cell viability assay in S16 Pmp22-HiBiT cells PROTOCOL TABLE (format as described by Inglese J, Shamu CE and Guy RK. 2007) SEQUENCE No. (e.g., 1, 2, 3, etc.); PARAMETER (e.g., Cells, Incubation, Reagent, etc.); VALUE and DESCRIPTION. 1. Cells. Add 500-1,000 cells in 4 uL in growth media (DMEM High Glucose, No Phenol Red media + 10% heat-inactivated FBS + 1% Pen/Strep supplemented media) per well into Greiner 1536-well white/solid bottom high base, TC-treated plates. 2. Compounds. Library compounds and controls added at 23nL per well, transferred by Pin Tool. 3. Incubation. Incubate plates at 37C, 5% CO2, 95% RH for 24 h. 4. Reagent. Add 3uL CellTiter-Glo per well of Greiner 1536-well plates. 5. Incubation. Incubate plates at room temperature for 15 min., protect from light. 6. Detector. Luminescence measured using CCD-based camera (Viewlux). NOTES (numbers refer to Sequence numbers above; values are from representative experiments) 6. Luminescence Read: Clear filter; Exposure = 1 sec, Gain = High, Speed = Slow, Binning = 2X REFERENCES: 1. Inglese J, Shamu CE and Guy RK, Reporting data from high throughput screening of small molecule libraries, Nature Chemical Biology, 2007, 3(8): 438-441. doi.org/10.1038/nchembio0807-438 2. Yasgar A, Shinn P, Jadhav A, Auld DS, Michael S, Zheng W, Austin CP, Inglese J and Simeonov A, Compound Management for Quantitative High-Throughput Screening. J. Assoc. Lab. Auto., 2008, 13: 79-89. doi: 10.1016/j.jala.2007.12.004

Structure (SMILES)	Potency
COc1ccc(NC(=O)c2nc(S(=O)(=O)Cc3ccc(C)cc3)ncc2Cl)cc1	8.13 µM (active)
Cc1ccc(OCC(=O)Nc2ccc3nc(SCC(=O)N4CCc5ccccc54)sc3c2)cc1	inactive
O=S(=O)(NCC(c1ccco1)S(=O)(=O)c1cccs1)c1ccc(Cl)cc1 (stereo not given)	inactive
Cc1ccc(NC(=O)N2CCc3cc(S(=O)(=O)N4CCC(C)CC4)ccc32)cc1F	inactive
COc1ccc(NC(=O)c2oc3ccccc3c2NC(=O)Cc2ccc(F)cc2)c(OC)c1	inactive
CCOCCCNC(=O)c1ccc(-n2c(-c3ccccc3)cc3c2CCC(C)C3)cc1 (stereo not given)	inactive
Cc1cc(NC(=O)C2CCCN(S(=O)(=O)c3cccc4nonc34)C2)ccc1Br (stereo not given)	inactive
Cc1ccc(CNC(=O)c2nc(S(=O)(=O)Cc3ccc(C)cc3)ncc2Cl)cc1	inactive
CCOC(=O)c1cc2c(=O)n3ccccc3nc2n(Cc2ccco2)c1=NC(=O)c1cc(C)cc(C)c1	inactive
O=C(CSc1nc2c([nH]c3ccccc32)c(=O)n1-c1cccc(Cl)c1)c1ccccc1	inactive
O=C(Cn1c(-c2cccs2)cc2cc(F)ccc21)NCCCN1CCN(c2ccc(F)cc2)CC1	inactive
CCc1ccccc1Nc1nn2c(=O)c3ccc(C(=O)Nc4cc(C)cc(C)c4)cc3nc2s1	6.45 µM (active)
CCCn1c(=N)c(C(=O)NC(C)c2ccccc2)cc2c(=O)n3ccccc3nc21 (stereo not given)	inactive
CCC(=O)C1=C(c2cccc([N+](=O)[O-])c2)N(C(=O)CC)n2c(nnc2C2CCCCC2)S1	inactive
COc1ccc(CCNC(=O)Cn2c(-c3cccs3)cc3cc(F)ccc32)cc1OC	inactive
COc1ccc(-c2noc(CSc3nnc(-c4ccncc4)n3-c3ccc(C)cc3)n2)cc1	inactive
CCC(Sc1nc2ccccc2c2nc(-c3ccccc3)nn12)C(=O)Nc1cccc(OC)c1 (stereo not given)	inactive
Cc1ccc(S(=O)(=O)c2nnn3c2nc(NC2CCCCCC2)c2sccc23)cc1C	inactive
CCOC(=O)c1ccc(N2C(=O)c3[nH]nc(-c4ccc(C)cc4)c3C2c2ccc(O)c(OCC)c2)cc1 (stereo not given)	inactive
COc1ccccc1Nc1c2c(nc3ccc(NC(=O)/C=C/c4cccc(OC)c4OC)cc13)CCCC2	16.2 µM (active)

Structure (SMILES)	Potency
COc1ccc(Cl)cc1NC(=O)CCCS(=O)(=O)c1nc(-c2ccc(OC)c(OC)c2)cc(C(F)(F)F)n1	6.45 µM (active)
Cc1cccc(Nc2c3c(nc4nncn24)CCC3)c1C	inactive
COc1ccc(Br)cc1CC1C(=O)Nc2ccccc21 (stereo not given)	inactive
COCCCNC(=O)c1ccc2c(c1)N=C(C)c1c(C)ccc(C)c1S2	inactive
Cc1cc(C)c(NC(=O)Cn2c(=O)n(Cc3ccco3)c(=O)c3ccc(C(=O)NC4CCCC4)cc32)c(C)c1	inactive
COc1ccc(N(CC(=O)Nc2cc(Cl)ccc2C)S(=O)(=O)c2c(C)noc2C)cc1	inactive
Cc1ccc(C)c(NC(=O)Cn2c(=O)n(Cc3ccc4c(c3)OCO4)c(=O)c3ccc(C(=O)NC4CCCCC4)cc32)c1	inactive
Cc1ccc(NC(=O)CSc2nc3ccc(NC(=O)COc4ccc(C)cc4)cc3s2)cc1	inactive
COc1ccccc1Nc1nn2c(=O)c3ccc(C(=O)Nc4ccc(F)cc4)cc3nc2s1	4.57 µM (active)
COc1ccc(Nc2nc3c(S(=O)(=O)c4ccccc4)nnn3c3ccc(Cl)cc23)cc1	inactive
COc1cccc(-n2c(SCC(=O)c3ccc(Cl)cc3)nc3c([nH]c4ccccc43)c2=O)c1	inactive
CCC(=O)C1=C(c2cccc([N+](=O)[O-])c2)N(C(=O)CC)n2c(nnc2-c2ccccc2)S1	inactive
COc1ccc(OC)c(NC(=O)CSc2c3c(nc4ccccc24)CCCC3)c1	16.2 µM (active)
COc1ccccc1CNC(=O)CSc1nnc(C)c2c(C)n(-c3ccccc3)nc12	inactive
COC(=O)c1c(-c2ccc(Cl)cc2)noc1N1CCN(c2ccccc2OC)CC1	inactive
CCc1ccc(C(=O)c2cn(CC(=O)Nc3cc(OC)cc(OC)c3)c3ccc(CC)cc3c2=O)cc1	inactive
CCc1ccc(OCC(=O)Nc2cc3oc4ccccc4c3cc2OC)cc1	inactive
Cc1c(Cl)cccc1NC(=O)c1oc2ccc(S(=O)(=O)N3CCC4(CC3)OCCO4)cc2c1C	inactive
CCC(=O)N1CCc2cc(S(=O)(=O)CCC(=O)Nc3ccc(Cl)c(C(F)(F)F)c3)ccc21	inactive
Cc1ccc(CNC(=O)c2ccc(Nc3nc4ccccc4n4nnnc34)cc2)cc1	inactive
